VDR inh: inhibitors of human vitamin D receptor; P11473; VDR-SRC2-3 peptide fluorescence polarization, 2 h; Potency, µM, inactives show max response, negative = inhibition, usual class: inhibitors; 400,000 compounds, 0.93% hits; note: potency is the fitted concentration of half-maximal effect
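Fluorescence polarization assay measuring small-molecule disruption of VDR binding to the coregulator peptide SRC2-3. Compounds were pin-transferred (23 nl) into the reagent mix and incubated 2 h at room temperature before reading.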
PLK1 PBD inh: blocks phosphopeptide binding to human PLK1 polo-box domain | Potency, µM, without a hit: max response, negative = inhibition, hits mostly inhibitors | AID 720504 | 360,000 compounds, 2.8% hits | P53350 | Plk1 PBD binding of FITC phosphopeptide, fluorescence polarization; note: potency is the fitted concentration of half-maximal effect; series mostly up to about 57 µM; nearly all actives have a fitted effect of over 65% in size
PI4K2A block: blocks human PI4K2A kinase activity. Q9BTU6. purified PI4K2A, ADP-Glo luminescence, 1 h; hits give low values. activity change, negative = inhibition, % at 76.9 µM. 420,000 compounds, 0.13% hits; in the data active = activity change below about -50%; inconclusive = mostly about -30% to -49%;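 note: -100% = wells without enzyme as full effect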
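ADP-Glo luminescence measured ADP generated by PI4K2A enzyme (4 ug/mL before mixing) with 1.2 mM PI substrate (pre-mix) and 300 microM ATP (pre-mix). Tris pH7.5 buffer with MgCl2, Triton X-100; 1 h reaction at ambient temperature.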
GCN5L2 inh: blocks human GCN5L2 histone acetyltransferase; Potency, µM (series often up to 58.9 µM), without a hit: top-dose activity change, negative = inhibition, actives largely listed as inhibitors; 390,000 compounds, 0.21% hits; AID 504327; GCN5L2 HAT assay, ThioGlo1 CoA-SH fluorescence; Q92830; note: potency is the fitted concentration of half-maximal effect
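qHTS, 1536-well. 20nM enzyme, pH 7.5 HEPES/EDTA/Tween-20 buffer; 15 min compound preinc., RT. Start: 75uM H3(1-25), 70uM AcCoA, 50uM ThioGlo1. Read Ex340/Em540 at t=0 (autofluorescence flag) and t=20 min.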
GLS inhibitor: glutaminase GLS (human) inhibition; GLS enzymatic activity, qHTS titration; Potency, µM (titrated, usually from 45.5 µM), for inactives: top-dose activity change, negative = inhibition, usual class: inhibitors; AID 624170; 410,000 compounds, 0.21% hits; note: potency is the fitted concentration of half-maximal effect
Target sequence (O94925 whole entry, looked up): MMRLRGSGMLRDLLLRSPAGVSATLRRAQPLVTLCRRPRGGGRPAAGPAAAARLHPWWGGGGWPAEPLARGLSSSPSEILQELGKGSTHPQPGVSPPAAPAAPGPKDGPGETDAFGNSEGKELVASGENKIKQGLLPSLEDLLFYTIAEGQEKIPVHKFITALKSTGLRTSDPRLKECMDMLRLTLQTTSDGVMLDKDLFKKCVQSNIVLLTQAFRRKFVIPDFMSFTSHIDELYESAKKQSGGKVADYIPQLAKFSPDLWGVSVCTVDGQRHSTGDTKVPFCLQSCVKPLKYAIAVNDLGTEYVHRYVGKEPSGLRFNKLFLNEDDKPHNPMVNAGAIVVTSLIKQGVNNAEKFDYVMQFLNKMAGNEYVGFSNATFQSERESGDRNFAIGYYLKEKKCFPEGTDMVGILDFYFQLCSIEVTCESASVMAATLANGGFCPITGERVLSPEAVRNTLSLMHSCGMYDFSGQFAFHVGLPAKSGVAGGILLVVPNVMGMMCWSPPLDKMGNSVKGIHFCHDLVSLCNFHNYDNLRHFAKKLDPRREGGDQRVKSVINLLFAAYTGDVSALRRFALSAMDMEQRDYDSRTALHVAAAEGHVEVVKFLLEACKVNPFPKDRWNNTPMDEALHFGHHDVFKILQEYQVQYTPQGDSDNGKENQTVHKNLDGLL
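Human kidney-isoform GLS in 45 mM KH2PO4 pH 8.2, 0.02% Tween-20, with compound, started with 1mM L-Glutamine (added stock). Glutamate oxidase/HRP/Amplex red coupled fluorescence read at start and after 30 min at RT.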
* hit, by the source's call; ? = inconclusive; · = not tested or not shown. Hits are enriched below; roughly 3.1% of the tested compounds scored in any of these assays. Unless noted, calls come from the whole dose curve; as a rule, active = well fitted curve in the direction sought with a large enough effect; inconclusive = small, poorly fitted or top-dose-only effect, or another doubt; inactive = no such curve, though single readings can be large; an effect the other way counts as inactive or inconclusive. Unless noted, % is set by controls: 0 for no effect and ±100 for the full control effect.

SMILES	VDR inh	PLK1 PBD inh	PI4K2A block	GCN5L2 inh	GLS inhibitor
COC(=O)[C@]12C[C@H](CC(=O)N3CCN(C(=O)C4CC4)CC3)C(=O)N(Cc3cccc4ccccc34)C1=C[C@H](C(C)(C)C)O[C@@H]2C	·	·	-1	·	·
CCOC(=O)N[C@H](Cc1c[nH]c2ccccc12)C(=O)Nc1cccc(Cl)c1	-8%	·	4	2%	-3%
O=C(O)CNC(=O)CCn1nnc2ccccc2c1=O	?	30µM*	6	2%	55%
CC1CCN(c2ccc3nnc(CCC(=O)Nc4cccc(F)c4)n3n2)CC1	-23%	27µM*	0	-7%	1%
CN(C)c1nc(-c2ccoc2)nc2ccccc12	?	·	·	-17%	·
O=C(O)/C=C(/CC(=O)O)C(=O)O	·	·	·	·	9%
Oc1c(CN2CCOCC2)ccc2ccccc12	?	24µM*	-1	0%	3%
Cc1oc(=O)c(NC(=O)c2cccc(Cl)c2)cc1C(=O)c1ccccc1	40µM*	-16%	2	-16%	2%
S=c1nccc(-c2ccc(Cl)cc2)[nH]1	?	1.5µM*	-6	?	?
COc1ccc(C(C)=O)cc1Cn1c(=O)cc(C)[nH]c1=O	-8%	-1%	-2	2%	-27%
C=CCN1C[C@H](C(=O)N(CCCN(C)C)C(=O)NCC)C[C@@H]2c3cccc4[nH]cc(c34)C[C@H]21	·	·	0	·	·
COc1cccc(C=C2SC(=S)NC2=O)c1	-24%	0%	0	·	29%
COc1ccc(/C=C2/SC(=S)N(CC(=O)O)C2=O)cc1OCc1ccc(Cl)cc1	?	30µM*	-10	?	11%
COc1ccc(-c2cc(C(=O)Nc3sc4c(c3C#N)CCCC4)no2)cc1OC	?	·	-2	2%	8%
CCC(=O)Nc1ccc(NC(=O)/C=C/c2ccc(Cl)cc2)cc1	?	30µM*	2	-2%	13%
O=C(/C=C/c1ccccc1)c1ccc(O)cc1	45µM*	·	·	-12%	·
Cc1ccc(C(=O)CSc2nc3cc(S(=O)(=O)N4CCOCC4)ccc3o2)cc1	-4%	24µM*	-5	-7%	-4%
COc1ccc(NC(=O)c2nc(S(=O)(=O)Cc3cccc(C)c3)ncc2Cl)c(OC)c1	-23%	-9%	1	-7%	-1%
Cc1ccccc1NC(=O)COC(=O)CCc1ccccc1	-11%	6µM*	5	-6%	68%
CC(NCCC(Cc1ccccc1)c1ccco1)c1ccccc1 (stereo unspecified)	-17%	30µM*	-3	-24%	-2%
Brc1c(-c2ccccc2)nc2n1Cc1ccccc1-2	-17%	0%	-1	-6%	-1%
Fc1ccc(Nc2ccnc(-c3ccccc3C(F)(F)F)n2)cc1	45µM*	·	·	?	·
CCCOc1ccc(/C=c2\sc3nc(-c4ccco4)nn3c2=O)cc1OCC	-13%	0%	52	-1%	1%
CCN(CC)C(=O)c1c(NC(=O)c2ccccc2)sc(C)c1C	2%	-2%	0	0%	4%
C=CS(=O)(=O)N(Cc1ccc(F)cc1)C(=C)C(=O)OC	·	·	3	·	·
SMILES	VDR inh	PLK1 PBD inh	PI4K2A block	GCN5L2 inh	GLS inhibitor
Cc1cccc(N=C2NC(=O)/C(=C/C=C/c3ccco3)S2)c1C	?	15µM*	-27	-9%	-4%
COc1cc(C2C(C#N)=C(SC)NC3=C2C(=O)CCC3)ccc1O (stereo unspecified)	0%	1%	-1	-5%	0%
O=C(CCSCCc1ccccn1)Nc1ccc(Cl)cc1	-8%	·	-3	1%	0%
COc1ccc(/C=C/c2nnc(NC(=O)CSc3ccc(C)cc3)s2)cc1	-12%	-5%	-7	-3%	0%
O=C(N/N=C/c1ccccc1Cl)c1ccncc1	-21%	-12%	-5	-16%	10%
O=C(CS(=O)(=O)Cc1ccccc1)N1CCN(Cc2ccc3c(c2)OCO3)CC1	?	27µM*	-2	-14%	-13%
CCCNC(=O)NNC(=O)c1ccc(F)cc1	?	24µM*	5	-2%	11µM*
Nc1nc(SCC(=O)Nc2cccnc2Cl)n[nH]1	-19%	12µM*	0	-5%	?
CCCCCCC=C1CCC(CN2CCCC2)C1=O (stereo unspecified)	·	3.4µM*	6	·	2%
COc1ccc(-n2c(SCC(=O)Nc3cc(C)c(NC(=O)c4ccccc4)cc3OC)nnc2-c2ccccc2F)cc1	·	·	1	·	·
CCC(Cc1c(I)cc(I)c(O)c1I)C(=O)O (stereo unspecified)	32µM*	·	·	22µM*	-25%
O=C(O)C1CC(=O)N(c2ccc3c(c2)OCCO3)C1 (stereo unspecified)	-22%	3µM*	-18	2%	-26%
CCN(CC)C(=O)CC[C@H]1CC[C@]2(CCCN(CC3CC3)C2)O1	·	·	-6	·	·
O=Nc1c(O)[nH]c2ccc(F)cc12	-29%	-1%	5	-14%	24%
O=C(O)/C=C/c1ccc(OCc2cccc(F)c2)cc1	?	30µM*	-5	-2%	-12%
O=C(CSc1nc2ccccc2nc1N1CCCCC1)N1CCN(S(=O)(=O)c2cc(Cl)ccc2Cl)CC1	·	·	19	·	·
S=c1[nH]nc(COc2ccccc2)n1/N=C/c1ccncc1	4%	-14%	-1	-4%	-1%
Nc1nnnn1/N=C/c1cc(Cl)ccc1O	0%	?	3	-24%	40%
CCCCC1C2C(=O)N(c3ccccc3)C(=O)C2ON1c1ccccc1 (stereo unspecified)	4%	4%	5	-1%	7%
CC(C)C(C(=O)Nc1nccs1)N1C(=O)c2ccccc2C1=O (stereo unspecified)	-5%	21µM*	2	1%	2%
CC(=O)OC(C(=O)Nc1nccs1)c1ccccc1 (stereo unspecified)	20%	7%	0	1%	-2%
COC(=O)c1sc(NC(=S)NNC(=O)c2c(Br)c(C)nn2C)c(C(=O)OC)c1C	1%	27µM*	2	?	-2%
Cc1ccc(CN(C(=O)c2ccc([N+](=O)[O-])cc2)C2CCS(=O)(=O)C2)o1 (stereo unspecified)	?	3.8µM*	0	1%	?
COc1ccc(-n2c(-c3ccc(Cl)cc3Cl)n[nH]c2=S)c(OC)c1	?	24µM*	1	1%	11µM*
CC1(C)N=C(N)N=C(N)N1c1ccc(Cl)cc1	·	·	·	·	-13%
CCC(C(=O)Nc1ccc(C(=O)OC)cc1)n1c(=O)c(-c2ccccc2NC(C)=O)nc2ccccc21 (stereo unspecified)	-4%	·	1	-6%	7%
Cc1noc(C)c1-c1cncnc1N1CCN(C)CC1	32µM*	·	·	-8%	·
